What all share (experiment): HT-SELEX; high values mean tight binding
Common to all, as to conditions: protein: recombinant; vector His6-GST; dsDNA, one strand shown

One experiment concerns the target T1, SALL4 ZFC4 WT (HT-SELEX) (Mus musculus, UniProt Q8BX22 870-940).
T1 sequence: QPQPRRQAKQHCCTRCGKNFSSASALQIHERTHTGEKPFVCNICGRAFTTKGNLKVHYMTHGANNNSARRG
The method, boiled down:
(§1)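 In triplicate selections of up to 6 cycles, purified recombinant mouse SALL4 zinc finger cluster 4 (residues 870–940, 1 µg) was incubated 10 min at room temperature with library DNA (1.5 µg, then 200 ng) in 100 µl of 10 mM Tris–HCl pH 7.5, 50 mM NaCl, poly(dI-dC) and DTT, and complexes were captured on Ni2+ beads, washed and PCR-amplified. Sequencing was done on MiSeq with scanning for 6-mers. The binding signal is each canonical k-mer's read fraction, reported as fold change against the initial random library.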

Experiment [1] deals with T2, SALL4 ZFC4 R900W (HT-SELEX) (Mus musculus, UniProt Q8BX22 870-940, R900W).
T2 sequence: T1 sequence with R31W
The method in brief:
as §1

Experiment [2] concerns the target T3, SALL4 ZFC4 G921D (HT-SELEX) (Mus musculus, UniProt Q8BX22 870-940, G921D).
T3 sequence: T1 sequence with G52D
The method in brief: as §1

Residue numbers refer to the chain shown, from its start.

For ATCCCG, the figures for the binding signal (with SALL4 ZFC4 WT (HT-SELEX); in experiment [1]; in experiment [2]) were 0.428 ± 0.0246 fold-change vs cycle 0, 0.4832 ± 0.00274 fold-change vs cycle 0 and 0.574 ± 0.0423 fold-change vs cycle 0, respectively.
On to CCTATC, for which the binding signal in the experiment with SALL4 ZFC4 WT (HT-SELEX) was 0.811 ± 0.0304 fold-change vs cycle 0; in experiment [1], 0.939 ± 0.00665 fold-change vs cycle 0; in experiment [2] it was 0.994 ± 0.0224 fold-change vs cycle 0.
The corresponding values for CTCCTC are 0.611 ± 0.00845 fold-change vs cycle 0, 0.705 ± 0.0481 fold-change vs cycle 0 and 0.774 ± 0.0379 fold-change vs cycle 0.
The corresponding values for CCGTAG are 0.35 ± 0.01 fold-change vs cycle 0, 0.427 ± 0.0139 fold-change vs cycle 0 and 0.516 ± 0.0548 fold-change vs cycle 0.
The corresponding values for ATTGTA are 2.07 ± 0.0871 fold-change vs cycle 0, 2.03 ± 0.111 fold-change vs cycle 0 and 1.79 ± 0.162 fold-change vs cycle 0.
For AACGTC, the binding signal with SALL4 ZFC4 WT (HT-SELEX) is 0.624 ± 0.0116 fold-change vs cycle 0; in experiment [1], 0.722 ± 0.0138 fold-change vs cycle 0; in experiment [2], 0.813 ± 0.0314 fold-change vs cycle 0.
For CTGACA, in that order: 0.738 ± 0.0153 fold-change vs cycle 0, 0.843 ± 0.0362 fold-change vs cycle 0 and 0.914 ± 0.0368 fold-change vs cycle 0.
For AGCAAA, in that order: 0.996 ± 0.0354 fold-change vs cycle 0, 1.04 ± 0.0692 fold-change vs cycle 0 and 1.07 ± 0.0335 fold-change vs cycle 0.
The corresponding values for CCCATC are 0.471 ± 0.0121 fold-change vs cycle 0, 0.54 ± 0.0172 fold-change vs cycle 0 and 0.613 ± 0.034 fold-change vs cycle 0.
Turning to CGCAAA, the binding signal was 0.335 ± 0.00942 fold-change vs cycle 0 with SALL4 ZFC4 WT (HT-SELEX), 0.376 ± 0.0263 fold-change vs cycle 0 in experiment [1] and 0.498 ± 0.0731 fold-change vs cycle 0 in experiment [2].
As to CGTTCA, the results for the binding signal (with SALL4 ZFC4 WT (HT-SELEX); in experiment [1]; in experiment [2]) were 0.712 ± 0.0321 fold-change vs cycle 0, 0.811 ± 0.0256 fold-change vs cycle 0 and 0.871 ± 0.0211 fold-change vs cycle 0, respectively.
For ACCACG, the binding signal stood at 0.351 ± 0.0168 fold-change vs cycle 0 in the experiment with SALL4 ZFC4 WT (HT-SELEX), 0.428 ± 0.0163 fold-change vs cycle 0 in experiment [1] and 0.523 ± 0.0453 fold-change vs cycle 0 in experiment [2].
In the case of AACGAC, the binding signal stood at 0.568 ± 0.0525 fold-change vs cycle 0 in the experiment with SALL4 ZFC4 WT (HT-SELEX), 0.668 ± 0.0478 fold-change vs cycle 0 in experiment [1] and 0.771 ± 0.0138 fold-change vs cycle 0 in experiment [2].
For the sequence AGGTTA, the figures for the binding signal (with SALL4 ZFC4 WT (HT-SELEX); in experiment [1]; in experiment [2]) were 1.49 ± 0.0813 fold-change vs cycle 0, 1.57 ± 0.127 fold-change vs cycle 0 and 1.44 ± 0.162 fold-change vs cycle 0, respectively.
Regarding TCACCA, the binding signal in the experiment with SALL4 ZFC4 WT (HT-SELEX) was determined as 0.829 ± 0.0293 fold-change vs cycle 0; in experiment [1] it was 0.931 ± 0.0104 fold-change vs cycle 0; in experiment [2], 0.988 ± 0.0172 fold-change vs cycle 0.
The corresponding values for AGGATA are 1.55 ± 0.0339 fold-change vs cycle 0, 1.69 ± 0.0876 fold-change vs cycle 0 and 1.5 ± 0.15 fold-change vs cycle 0.
Regarding AGCTCC, the binding signal was determined as 0.365 ± 0.00759 fold-change vs cycle 0 in the experiment with SALL4 ZFC4 WT (HT-SELEX), 0.455 ± 0.0186 fold-change vs cycle 0 in experiment [1] and 0.588 ± 0.0519 fold-change vs cycle 0 in experiment [2].
For ACGGTG, in that order: 0.355 ± 0.0186 fold-change vs cycle 0, 0.414 ± 0.0142 fold-change vs cycle 0 and 0.528 ± 0.0554 fold-change vs cycle 0.
The corresponding values for AAGCAC are 0.582 ± 0.0244 fold-change vs cycle 0, 0.678 ± 0.0144 fold-change vs cycle 0 and 0.796 ± 0.0229 fold-change vs cycle 0.
On to CCAACA, for which the binding signal in the experiment with SALL4 ZFC4 WT (HT-SELEX) is 0.656 ± 0.00995 fold-change vs cycle 0; in experiment [1], 0.739 ± 0.0191 fold-change vs cycle 0; in experiment [2] it was 0.817 ± 0.0303 fold-change vs cycle 0.
The corresponding values for GAATCC are 0.85 ± 0.00926 fold-change vs cycle 0, 0.935 ± 0.0194 fold-change vs cycle 0 and 0.989 ± 0.0139 fold-change vs cycle 0.
The corresponding values for CCATCG are 0.385 ± 0.00824 fold-change vs cycle 0, 0.438 ± 0.0205 fold-change vs cycle 0 and 0.557 ± 0.0511 fold-change vs cycle 0.
For TCAAGA, in that order: 1.32 ± 0.0482 fold-change vs cycle 0, 1.49 ± 0.0445 fold-change vs cycle 0 and 1.4 ± 0.0701 fold-change vs cycle 0.
As to ATGGGG, the binding signal with SALL4 ZFC4 WT (HT-SELEX) came to 0.486 ± 0.0322 fold-change vs cycle 0; in experiment [1], 0.546 ± 0.0309 fold-change vs cycle 0; in experiment [2], 0.615 ± 0.052 fold-change vs cycle 0.
For AATTGA, in that order: 1.92 ± 0.0967 fold-change vs cycle 0, 1.88 ± 0.0991 fold-change vs cycle 0 and 1.75 ± 0.142 fold-change vs cycle 0.
The corresponding values for ATATCA are 2.74 ± 0.247 fold-change vs cycle 0, 2.05 ± 0.0942 fold-change vs cycle 0 and 1.83 ± 0.136 fold-change vs cycle 0.
For ATGGTG, in that order: 0.792 ± 0.0243 fold-change vs cycle 0, 0.882 ± 0.0384 fold-change vs cycle 0 and 0.941 ± 0.0443 fold-change vs cycle 0.
Take ACCCAC: the binding signal with SALL4 ZFC4 WT (HT-SELEX) is 0.443 ± 0.0307 fold-change vs cycle 0; in experiment [1] it was 0.506 ± 0.0282 fold-change vs cycle 0; in experiment [2], 0.606 ± 0.0557 fold-change vs cycle 0.
For CAATTG, in that order: 1.09 ± 0.0289 fold-change vs cycle 0, 1.247 ± 0.0104 fold-change vs cycle 0 and 1.28 ± 0.0217 fold-change vs cycle 0.
As for ACACCT, the binding signal in the experiment with SALL4 ZFC4 WT (HT-SELEX) was determined as 0.834 ± 0.0401 fold-change vs cycle 0; in experiment [1], 0.949 ± 0.0347 fold-change vs cycle 0; in experiment [2] it was 0.979 ± 0.022 fold-change vs cycle 0.

The record behind these values is article PMC9838217, “Structure of SALL4 zinc finger domain reveals link between AT-rich DNA binding and Okihiro syndrome”.
